Laboratory results from ChEMBL document CHEMBL3988442, “University of Dundee, Small-Polar-MMV Screening Library” (2021).

How the values were obtained:
[1] = biological target: T1, Aspartate--tRNA(Asp/Asn) ligase (Mycobacterium tuberculosis (strain ATCC 25618 / H37Rv)) (UniProt P9WFW3); experiment: Assay for Asp RNA synthetase-1 from Mycobacterium tuberculosis; assay type: functional; parameters: scale not given: direction of the effect not stated beside the values; details: 30 µM; also: in the data most compounds retested in dose-response had high values
T1 sequence (whole entry): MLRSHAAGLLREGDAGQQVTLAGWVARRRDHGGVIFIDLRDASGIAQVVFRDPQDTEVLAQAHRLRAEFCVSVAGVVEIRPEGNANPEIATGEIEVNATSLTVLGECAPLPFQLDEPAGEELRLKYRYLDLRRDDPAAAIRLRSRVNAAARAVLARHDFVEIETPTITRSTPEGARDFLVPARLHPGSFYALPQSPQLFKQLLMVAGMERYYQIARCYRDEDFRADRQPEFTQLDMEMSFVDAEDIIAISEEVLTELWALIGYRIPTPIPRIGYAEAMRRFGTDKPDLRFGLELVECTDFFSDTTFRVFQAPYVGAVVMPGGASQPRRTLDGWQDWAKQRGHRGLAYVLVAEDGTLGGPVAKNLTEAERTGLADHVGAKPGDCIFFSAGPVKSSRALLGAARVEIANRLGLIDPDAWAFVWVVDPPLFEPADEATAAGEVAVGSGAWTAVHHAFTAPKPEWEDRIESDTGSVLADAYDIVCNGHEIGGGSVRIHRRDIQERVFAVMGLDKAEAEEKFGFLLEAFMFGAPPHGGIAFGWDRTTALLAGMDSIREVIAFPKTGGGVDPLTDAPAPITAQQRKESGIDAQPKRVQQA

[2] = biological target: Shiga toxin 2 (Escherichia coli O157:H7) (UniProt P09385+P09386); experiment: E. coli 0.157:H7 Shiga Toxin SOP - stx2 screening assay; assay type: functional; parameters: scale not given: direction of the effect not stated beside the values; details: 30 µM

SMILES	Percent Effect [1] [%]	Percent Effect [2] [%]
COCc1cccc(NC(C)C(=O)N(C)Cc2cccc(F)c2)c1 (centres undefined)	-0.296	-8.46
CN(C)Cc1nnc(C2CCN(C(=O)CCc3cccs3)CC2)n1C	-0.948	-11.1
O=C(c1ccc(-n2cccn2)nc1)N1CCC(Nc2cccnn2)CC1	-2.94	26.9
COCCOc1ccc(NC(=O)N2CCCC2c2cc(C)no2)cn1 (centres undefined)	-5.36	25.9
Cc1nc(CN(C)C2CCCN(c3cccnn3)C2)no1 (centres undefined)	-6.37	-10.7
CCc1nnc(CN2CCN(C(=O)c3cc4ccccc4[nH]3)CC2)o1	-2.68	8.5
CNC(=O)Nc1cc(-c2ccc(Br)cc2)nn1CCO	-3.53	7.53
Cc1cccc(Nc2nccnc2C2CCCN2CC(=O)N(C)C)n1 (centres undefined)	-7.13	-29.9
CC(C)Nc1nc(N2CCCC2)nc2c1CN(C(C)C)CC2	2.18	-118
Cc1cc(N2CCCN(C(=O)Cc3csc(C)n3)CC2)ccn1	0.502	3.59
CS(=O)(=O)NCCCN1CCCCC1c1cc2ccccc2[nH]1 (centres undefined)	-1.17	-11.8
COCc1ccccc1NC(=O)[C@@H]1CCCN1C(=O)c1ccco1	-0.557	-2.06
Cc1cnn(C(C)C2CC2)c1NC(=O)c1cnccn1 (centres undefined)	-3.45	-3.84
Cc1cc(C)n(CC(C)CNC(=O)[C@@H](C)NC(=O)OC(C)(C)C)n1 (some centres undefined)	-1.38	9.62
Cc1cnc(CNC(=O)NCc2cccnc2N(C)C)s1	-2.25	-0.447
CC(C)c1ccc(C(C)NC(=O)N2CCC(n3cncn3)CC2)cc1 (centres undefined)	-0.885	3.93
COc1ccc(OC)c(Sc2ncccc2C(=O)N(C)CCC#N)c1	-6.44	13.3
CCN(CCC(F)(F)F)C(=O)Nc1cccc(N2CCOCC2)c1	1.08	-51.5
CC(=O)N(Cc1noc(C2CC2)n1)C1CCN(Cc2cccnc2)C1 (centres undefined)	-2.42	12.6
CC(C)c1nnc2n1CCN(C(=O)c1ccc(CN(C)C)cc1)C2	-0.75	17.3
O=C(Cc1cn2ccsc2n1)N1CCCC(n2cncn2)C1 (centres undefined)	-0.0111	-30
CC(=O)Nc1nc(C(=O)N2CCCC(n3ccnc3)C2)cs1 (centres undefined)	-1.21	0.121
COC(=O)[C@H](C)NC(=O)c1cc(-c2cccc(Cl)c2)no1	0.419	5.33
O=c1ccc(-c2cccs2)nn1CN1CCN(Cc2ccccc2)CC1	-1.1	9.12
Cn1ccnc1CN1CCC2(CC(=O)N(c3cccc(F)c3)C2)C1 (centres undefined)	6.19	-33.1
O=C(COCc1ccccc1)N1CCC(OCc2cccnc2)CC1	-4.62	11.5

SMILES	Percent Effect [1] [%]	Percent Effect [2] [%]
O=C(c1ccc(Cl)o1)N1CCCC(c2cc(C(F)(F)F)[nH]n2)C1 (centres undefined)	3.23	38.7
COCCN1CCC(CN(CC2CCCO2)C(=O)COC)CC1 (centres undefined)	-4.26	-0.207
O=C(NCC1CCN(C(=O)c2ccoc2)CC1)c1ccccc1Br	-6.27	3.64
O=C(c1cnc(COc2ccccc2)nc1O)N1CCOCC1	1.28	-10.9
Fc1ccc(-c2nnc(CN3CCOC(Cn4cncn4)C3)o2)cc1 (centres undefined)	1.55	-15.2
NC(=O)CN1CCCN(C(=O)c2ccn(-c3cccc(F)c3)n2)CC1	5.51	-6.78
CCn1cnnc1CNC(=O)N1CCN(c2cccs2)CC1	-5.34	-43.6
CCc1nc(C2CCCN(C(=O)c3ccc4c(c3)nnn4C)C2)no1 (centres undefined)	4.32	-19.5
O=C(NCCc1c[nH]cn1)c1ccc2c(c1)C(=O)N(C1CC1)C2=O	-1.45	-47.1
CCC(=O)N(C)C1CCN(Cc2ncc(C)c(OC)c2C)CC1	-0.759	-19.9
O=C(C1CCCc2[nH]ncc21)N1CCCCCC1 (centres undefined)	-0.324	1.51
c1cncc(COCc2nnc3n2CCN(Cc2ccsc2)C3)c1	-0.684	-54.6
CC(O)CN1CCN(C(=O)c2ccc(N(C)C)nc2)CC1 (centres undefined)	1.24	-70
CNC(=O)CC1CC2(CCN(Cc3nccs3)CC2)c2ccccc21 (centres undefined)	-1.76	-4.71
CCCc1cc(NC2CCc3ncnn3C2)n2ncnc2n1 (centres undefined)	-2.01	1.41
O=C(CCc1ccccn1)N1CCc2cc(Cl)cc(Cl)c2C1	15.8	-69.6
CN(C(=O)c1cccc2[nH]ncc12)C1CCN(c2ccccn2)CC1	4.76	24.8
Fc1ccc(CN2CCO[C@H]3[C@H](OCCN4CCCC4)CC[C@@H]32)cc1	2.94	-20.2
O=C(c1ccccn1)N1CCCC(c2nccn2CC2CCC2)C1 (centres undefined)	4.83	-29.9
CCc1ccc(C(=O)O)cc1S(=O)(=O)Nc1ccc(F)c(C#N)c1	4.35	-1.93
Cc1cnn(CCC(=O)N2CCN(c3ncccc3Cl)CC2)c1	-7	13.3
CNC(=O)[C@@H]1C[C@H]2CN(Cc3nccs3)C[C@H]2N1C	1.25	-17
CN(CCc1cccs1)C1CCCN(Cc2noc(C3CC3)n2)C1 (centres undefined)	-1.53	16.2
Cc1noc([C@@H]2CC[C@@H]3[C@@H](CCN3S(=O)(=O)c3cccnc3)O2)n1	0.127	-18.4
Cc1cc(CN2CCN(C(=O)CCc3cccc(F)c3F)CC2)on1	-2.44	-2.21
O=C(c1ccccn1)N1CCc2c(nc(N3CCCC3)[nH]c2=O)C1	-2.28	-39.9

SMILES	Percent Effect [1] [%]	Percent Effect [2] [%]
O=C(CCn1ccccc1=O)Nc1ccc(F)c(Cl)c1	5.06	-7.92
CCc1nnc2n1CCN(Cc1csc(-c3ccsc3)n1)C2	1.89	-7.29
Cc1cccnc1NC(=O)CC1(Cn2cnnn2)CCCCC1	7.1	2.81
Cc1cc(-c2cnn(CCNC(=O)c3cccnc3)c2C2CC2)on1	0.491	-2.62
Cc1ccc(C)c(C(=O)CN2C(=O)c3ccccc3CS2(=O)=O)c1	2.42	-18.8
COc1cccc(CCNC(=O)CN2CCCC2c2noc(C)n2)c1 (centres undefined)	-0.962	22.4
COCCO[C@@H]1C[C@H]2CN(C(=O)c3cnccn3)CCN2C1	6.43	-13
Cc1[nH]ncc1C(=O)N1CCCC(n2cncn2)C1 (centres undefined)	1.7	22.7
COCCn1ccnc1C1CCCN(C(=O)CSCC2CC2)C1 (centres undefined)	-2.09	12.8
Cn1nc(C2CCCN(C(=O)Cc3ccsc3)C2)c2nccnc21 (centres undefined)	-0.402	7.06
Cc1ccc(CC(=O)N2CCCC(c3nc(C)cs3)C2)cn1 (centres undefined)	2.77	7.66
O=C1NCC[C@]12CN(Cc1ccoc1)C[C@H]2c1ccccc1	1.06	-14.1
Fc1ccc(-c2n[nH]cc2-c2ccnc(NCCN3CCCC3)n2)cc1	8.63	-50.2
CS(=O)(=O)N1CCC2(CC1)CC(CC(=O)N1CCCC1)c1ccccc12 (centres undefined)	5.87	8.75
CCc1ncc2c(n1)CN(Cc1nc(-c3ccsc3)oc1C)CC2	2.25	25.2
CN1CCN(C2CCN(CC(=O)NCC(F)(F)F)CC2)C1=O	-5.68	-21
COc1ccc(CNC2CCN(CCc3ccncc3)CC2)cc1O	5.98	-49.6
CC(C)CNC(=O)c1c(-n2cnnn2)sc2c1CCC2	8.87	2.02
O=C(N1CCOCC1)N1CCc2ncnc(NC3CC3)c2CC1	6.32	-39.4
Cc1cc(C)n(CC2CN(Cc3nnsc3Cl)CCO2)n1 (centres undefined)	-1.81	31.3
O=C(NC1CCCC1)N1CCCC(c2nccn2Cc2ccncc2)C1 (centres undefined)	-4.62	12.8
O=C(Nc1cccc2c1CCCC2)C1CCCN1c1nccs1 (centres undefined)	2.28	-43.4
CCc1nc(CN(C(C)=O)C2CCN(CCc3cnn(C)c3)C2)no1 (centres undefined)	-5.05	-15.6
CC(C)N1CCO[C@H]2CN(C(=O)c3ccoc3)C[C@H]21	8.86	-1.73
Cc1nccn1-c1cccc(C2CCCN2S(=O)(=O)N(C)C)n1 (centres undefined)	1.37	-8.96
CCN1CCN(S(=O)(=O)c2cc(Cl)c(Cl)cc2C)CC1	-2.76	-10.7

SMILES	Percent Effect [1] [%]	Percent Effect [2] [%]
O=C(c1cccn1Cc1cccs1)N1CCCC1Cn1cccn1 (centres undefined)	-0.702	14.5
Cc1nn(C)c(C)c1C1CCCN1Cc1nc(-c2ccco2)no1 (centres undefined)	-6.56	-26.9
Cc1nc(C2CCCN2CC(=O)N2CCCc3ccccc32)no1 (centres undefined)	2.35	-12.2
CC(c1ccc(F)c(F)c1)N1CCN(Cc2nccn2C)CC1 (centres undefined)	-2.85	-13.2
OC(CN1CCN(Cc2nnc(C3CC3)o2)CC1)c1ccccc1 (centres undefined)	-1.28	6.16
CCN1C[C@H]2CCN(C(C)=O)CC[C@H]2S1(=O)=O	-0.319	-50.9
CNC(=O)c1cnc(/C=C/c2cc(OC)c(OC)c(OC)c2)s1	-0.971	-44.8
O=C(C1CC1)N1CCN(Cc2coc(-c3ccc(Cl)cc3)n2)CC1	-1.18	7.92
c1ccc(-c2noc3c2CN(CC2CC2)CC3)cc1	4.77	-9.68
CCC(=O)Nc1ccc(C(C)NC(=O)COCCOC)cc1 (centres undefined)	0.539	-16.3
Cc1ccc(NC(=O)Nc2cnc(N3CCN(C)CC3)nc2)c(Cl)c1	-3.19	-20.4
CN(C)Cc1ccnc(C2CCCN2Cc2cc[nH]n2)n1 (centres undefined)	-4.42	9.83
Cc1cccc(CN2CCc3nnc(CO)n3CC2)n1	0.728	-10.4
c1ccc(OCc2ccncc2)c(CNC2CCc3ncnn3C2)c1 (centres undefined)	-3.54	-62.8
COc1ccc(C(C)NC(=O)Cn2ccc(=O)n(C)c2=O)cc1OC (centres undefined)	2.15	-8.59
Cn1cc(-c2nc(CNCCn3cccn3)cs2)cn1	-0.0111	-121
Cc1cnc2n(c1=O)CC(C(=O)Nc1ccccc1Cl)CS2 (centres undefined)	-5.41	-4.63
Cc1cn2c(n1)CCC(NC(=O)CCn1ccnn1)C2 (centres undefined)	-3.77	19.8
Cn1cc(CN2CCC(F)(F)C3(CCN(c4cnccn4)C3)C2)cn1 (centres undefined)	-3.65	-4.7
CC(O)CN(CC(=O)NC(=O)NCC(F)(F)F)c1ccccc1 (centres undefined)	-7.32	29.2
COCCn1ccc(NC(=O)Nc2cccnc2)n1	-2.04	-43.4
Cc1cccc(N2CCN(CCNC(=O)c3ccnn3C)CC2)c1	5.62	-28.1
Cc1oc(C)c(C(=O)NCc2cccnc2N(C)C)c1C	-2.01	35.3
c1ncn(CC2CCCCN2Cc2csc(C3CCCC3)n2)n1 (centres undefined)	-7.74	-35.6
